We go through 8 molecules from PMC11062922 (Nature Chemical Biology, 2023).

Common to all, as to design: species or system human, MV4-11 + K-562 + COLO205 + SK-N-BE2 + OVCAR-8
One assay relates to DDR1. The note with it: read-out: apparent Kd, n = 1.
The next assay deals with DDR2. Particulars: read-out: apparent Kd; compound concentrations: 100 nM and 1000 nM (sheet 'Samples'), CATDS: 0.19207540013006; n = 1.
A further assay relates to FLT3. Particulars: read-out: apparent Kd; compound concentrations: 100 nM and 1000 nM (sheet 'Samples'), CATDS: 0.237161124657183; n = 1.
A further assay concerns RET. The note with it: read-out: apparent Kd, compound concentrations: 100 nM and 1000 nM (sheet 'Samples'), n = 1.
The next assay has as its system DCTPP1. The note with it: read-out: apparent Kd, n = 1.
In another assay the test system is MAPK14. The note with it: read-out: apparent Kd, n = 1.
In a further assay the test system is MAPK6. Particulars: read-out: apparent Kd; compound concentrations:100 nM and 1000 nM (sheet 'Samples'); n = 1.
For another assay, the system named is NTRK1. Particulars: read-out: apparent Kd; compound concentrations:100 nM and 1000 nM (sheet 'Samples'); n = 1.
The next assay deals with NUAK1. The note with it: read-out: apparent Kd; compound concentrations:100 nM and 1000 nM (sheet 'Samples'); n = 1.
The test system of another assay is PHKG2. Particulars: read-out: apparent Kd; compound concentrations:100 nM and 1000 nM (sheet 'Samples'); n = 1.
A further assay has as its system PRKD2. Particulars: read-out: apparent Kd; compound concentrations:100 nM and 1000 nM (sheet 'Samples'); n = 1.
The next assay has as its system CSNK2A2. The note with it: read-out: apparent Kd, compound concentrations: 100 nM and 1000 nM (sheet 'Samples'), n = 1.
The next assay deals with T1, DJA1.
T1 construct: gene DNAJA1
Particulars: read-out: apparent Kd; compound concentrations: 100 nM and 1000 nM (sheet 'Samples'), CATDS: 0.455945316982168; n = 1.

For the next assay, the system named is FLT4. The note with it: read-out: apparent Kd; compound concentrations: 100 nM and 1000 nM (sheet 'Samples'), CATDS: 0.41854797783311298; n = 1.
The test system of a further assay is NQO2. The note with it: read-out: apparent Kd; compound concentrations: 100 nM and 1000 nM (sheet 'Samples'), CATDS: 0.17633941136765999; n = 1.
Another assay relates to GSK3A. The note with it: read-out: apparent Kd; compound concentrations: 100 nM and 1000 nM (sheet 'Samples'), CATDS: 0.126367112680837; n = 1.
In a further assay the test system is GSK3B. The note with it: read-out: apparent Kd; compound concentrations: 100 nM and 1000 nM (sheet 'Samples'), CATDS: 0.11758336701376999; n = 1.
The next assay concerns HSP90AA1. Particulars: read-out: apparent Kd; compound concentrations: 100 nM and 1000 nM (sheet 'Samples'), CATDS: 0.187388385432427; n = 1.
Another assay has as its system HSPE1. Particulars: read-out: apparent Kd; compound concentrations: 100 nM and 1000 nM (sheet 'Samples'), CATDS: 0.293791169928867; n = 1.
A further assay deals with PGK1. The note with it: read-out: apparent Kd; compound concentrations: 100 nM and 1000 nM (sheet 'Samples'), CATDS: 0.43205738676527899; n = 1.
The subject of the next assay is PKM. The note with it: read-out: apparent Kd; compound concentrations: 100 nM and 1000 nM (sheet 'Samples'), CATDS: 9.7600585068996298E-2; n = 1.
A further assay has as its system CSNK2A1;CSNK2A3. Particulars: read-out: apparent Kd; compound concentrations: 100 nM and 1000 nM (sheet 'Samples'), CATDS: 0.33639720251881999; n = 1.
Another assay deals with PRKAA2. The note with it: read-out: apparent Kd; compound concentrations: 100 nM and 1000 nM (sheet 'Samples'), CATDS: 0.28519609584928202; n = 1.
For a further assay, the system named is DAPK3. Particulars: read-out: apparent Kd; compound concentrations:100 nM and 1000 nM (sheet 'Samples'); n = 1.
The subject of the next assay is EGFR. Particulars: read-out: apparent Kd; compound concentrations:100 nM and 1000 nM (sheet 'Samples'); n = 1.
The subject of another assay is HSP90B1. The note with it: read-out: apparent Kd; compound concentrations:100 nM and 1000 nM (sheet 'Samples'); n = 1.
The subject of the next assay is IRAK1. Particulars: read-out: apparent Kd; compound concentrations:100 nM and 1000 nM (sheet 'Samples'); n = 1.
In another assay the test system is HCK. Particulars: read-out: apparent Kd; compound concentrations: 100 nM and 1000 nM (sheet 'Samples'), CATDS: 9.2745081986231104E-2; n = 1.
For a further assay, the system named is IRAK3. Particulars: read-out: apparent Kd; compound concentrations: 100 nM and 1000 nM (sheet 'Samples'), CATDS: 7.7549132648748395E-2; n = 1.
A further assay concerns LYN. Particulars: read-out: apparent Kd; compound concentrations: 100 nM and 1000 nM (sheet 'Samples'), CATDS: 7.2911258996188402E-2; n = 1.
The subject of another assay is MAPK11. Particulars: read-out: apparent Kd; compound concentrations: 100 nM and 1000 nM (sheet 'Samples'), CATDS: 7.9880632684471306E-2; n = 1.
For the next assay, the system named is PIP4K2C. The note with it: read-out: apparent Kd; compound concentrations: 100 nM and 1000 nM (sheet 'Samples'), CATDS: 6.71745626151799E-2; n = 1.
Another assay deals with RIPK3. The note with it: read-out: apparent Kd; compound concentrations: 100 nM and 1000 nM (sheet 'Samples'), CATDS: 7.1422785641186204E-2; n = 1.
A further assay relates to TNK1. Particulars: read-out: apparent Kd; compound concentrations: 100 nM and 1000 nM (sheet 'Samples'), CATDS: 0.18276083287815401; n = 1.
A further assay has as its system TP53RK. Particulars: read-out: apparent Kd; compound concentrations: 100 nM and 1000 nM (sheet 'Samples'), CATDS: 6.3683372655405995E-2; n = 1.
A further assay has as its system YES1. Particulars: read-out: apparent Kd; compound concentrations: 100 nM and 1000 nM (sheet 'Samples'), CATDS: 0.118526844217484; n = 1.
Where [1] appears, read: compound concentrations:100 nM and 1000 nM (sheet 'Samples').

The structures appear in SMILES notation. Where two headings read alike, the source gives them in different places.

Regarding `COC(=O)Nc1nc2ccc(Oc3ccc(NC(=O)Nc4cccc(Cl)c4)cc3)cc2[nH]1.Cl` [GW589961A], the potency estimated from few doses was 199 nM in the assay on DDR1 (compound concentrations: 100 nM and 1000 nM (sheet 'Samples'), CATDS: 0.527903704232491); 1550 nM in the assay on DDR2; 874 nM with FLT3; 1140 nM with RET (CATDS: 0.213543633827599).
For `NCC1CNC(=O)c2cc3ccc(C(=O)Nc4cccnc4)cc3n2C1` (stereo not drawn) [BI00614644], the potency estimated from few doses in the assay on DCTPP1 (setting [1]) was 1830 nM; in the assay on MAPK14 (setting [1]), 1320 nM; with MAPK6 it was 1330 nM; in the assay with NTRK1, 1520 nM; in the assay with NUAK1 it was 1090 nM; in the assay on PHKG2, 1110 nM. Moreover, the potency estimated from few doses in the assay on PRKD2 is 950 nM.
As for `CCS(=O)(=O)c1ccc(OC)c(Nc2ncc(-c3ccc(F)cc3)o2)c1.Cl` [GW591947A], the potency estimated from few doses with CSNK2A2 (CATDS: 0.17401411869460601) is 1860 nM; with DJA1 it was 131 nM; in the assay on FLT4 it was 152 nM; in the assay with NQO2 it was 1750 nM.
On to `Cn1cc(-c2ccc3c(c2)CCN3C(=O)Cc2cccc(C(F)(F)F)c2)c2c(N)ncnc21` [GSK2606414A], for which the potency estimated from few doses with DDR1 (setting [1]) was 1550 nM.
For `Cn1cc(C2=C(c3cn(C)c4ccc(Cl)cc34)C(=O)NC2=O)c2ccccc21` [RO0317621-000], the potency estimated from few doses in the assay with DCTPP1 (compound concentrations: 100 nM and 1000 nM (sheet 'Samples'), CATDS: 8.8642199403974303E-2) was 2010 nM; in the assay with GSK3A, 423 nM; with GSK3B, 544 nM; in the assay with HSP90AA1, 137 nM; with HSPE1, 52.8 nM; with PGK1 it was 27.6 nM. The potency estimated from few doses with PKM is 1180 nM.
As to `CC1=C(C(=O)Nc2ccc3[nH]ncc3c2)C(c2ccc(F)cc2)NC(=O)N1` (stereo not drawn) [GSK180736A], the figures for the potency estimated from few doses with CSNK2A1;CSNK2A3, with CSNK2A2 (CATDS: 0.39667360391151801) and in the assay with PRKAA2 were 978 nM, 718 nM and 1410 nM, respectively.
In the case of `Cl.O=S1CCN(Cc2ccc(-c3ccc4ncnc(Nc5ccc(OCc6ccccc6)c(F)c5)c4c3)o2)CC1` [GW576924A], the potency estimated from few doses with DAPK3 was 1760 nM; in the assay with EGFR it was 28.8 nM; in the assay on HSP90B1 it was 1100 nM; with IRAK1, 1540 nM.
Consider `COc1cc(Nc2nccc(-c3c(-c4cccc(NC(=O)c5c(F)cccc5F)c4)nn4ncccc34)n2)cc(OC)c1OC` [GSK327238A], for which the potency estimated from few doses in the assay with DDR1 (compound concentrations: 100 nM and 1000 nM (sheet 'Samples'), CATDS: 6.8880271318571995E-2) was 1830 nM; in the assay on HCK, 926 nM; in the assay with IRAK3, 1360 nM; in the assay on LYN, 1580 nM; in the assay on MAPK11 it was 1270 nM; with MAPK14 (compound concentrations: 100 nM and 1000 nM (sheet 'Samples'), CATDS: 7.1692025023195896E-2), 1650 nM. In addition, the potency estimated from few doses in the assay with PIP4K2C was 1960 nM; in the assay on RET (CATDS: 0.140384770008642), 450 nM; with RIPK3, 1660 nM; in the assay with TNK1 it was 305 nM; in the assay with TP53RK, 2300 nM; in the assay with YES1, 592 nM.
